Screen size: about 350,000 compounds; about 1,300 (0.37%) were called active. Only a selection was taken, and actives are over-represented in it overall. Unmarked numbers belong to inactive results. Cut-off read from the data, not from the text of the source: active = response mostly above about 7.3% (no sharp cut-off); inactive = mostly below about 5.4%.
assay: yeast vacuolar ATPase proton transport modulators – pHLuorin cytosolic pH fluorescence, primary screen (AID 504577); conditions: S. cerevisiae, at 10 µM, active compounds read high

Row | Compound | response
1 | c1ccc(CNc2ncnc3[nH]ncc23)cc1 | -0.7%
2 | CCOC(=O)CNC(=O)CSc1nnc(COc2ccc(Cl)cc2)n1CC | 17.5% (active)
3 | COc1ccc(Cl)cc1N(CC(=O)N1CCCCC1)S(C)(=O)=O | 0.69%
4 | Cc1ccc(S(=O)(=O)N(C)c2ccc(OCC(=O)NC3=NCCS3)cc2)cc1 | -1.26%
5 | COc1ccc(CN2CCCC(C(=O)c3ccc(Cl)cc3)C2)cc1Cn1cncn1 (stereo not given) | -2.81%
6 | Cc1nc2ccccc2c(=O)n1-c1ccc(NS(=O)(=O)c2ccc(F)cc2F)cc1 | 15.7% (active)
7 | CCOc1ccc(C(=O)CCC(=O)Nc2ccncc2)cc1 | 1.62%
8 | COc1cccc(N2CCN(C(=O)Nc3ccc4c(c3)NC(=O)CO4)CC2)c1 | 0.53%
9 | COc1cc(CN2CCCC(C(=O)c3ccc(SC)cc3)C2)cc(Cl)c1O (stereo not given) | 13.8% (active)
10 | O=C(Nc1ccc(S(=O)(=O)Nc2nccs2)cc1)c1cc(-c2ccncc2)nc2ccccc12 | 2.45%
11 | CCC(C)[C@H](NC(=O)N1CCn2c1nc1ccccc12)C(=O)NCc1ccc(OC)cc1 (stereo not given in full) | 4.62%
12 | COc1ccc(CCc2nc(-c3cccs3)no2)cc1 | 1.75%
13 | COc1ccc(S(=O)(=O)N2CCC(C(=O)OCC(=O)c3ccccc3)CC2)cc1[N+](=O)[O-] | -4.5%
14 | C=C(C)CNc1cc(S(=O)(=O)N2CCOCC2)ccc1Oc1ccccc1 | 1.92%
15 | COc1ccc2nc(N3CCN(C(=O)c4ccc([N+](=O)[O-])o4)CC3)sc2c1 | 27.1% (active)
16 | O=C1C=C(c2ccc(Cl)cc2)C(=O)N1Nc1ccccc1 | 11.6% (active)
17 | COc1cc(NC(=O)CSc2nnc3ccc(-c4ccncc4)nn23)cc(OC)c1 | -1.89%
18 | CCCCn1c(N)c(N(CCOC)C(=O)c2oc3ccc(OC)cc3c2C)c(=O)[nH]c1=O | 0.93%
19 | CCCn1c(C(C)Nc2nc(-c3ccc(C)cc3)cs2)nc2cc(Cl)c(N3CCCCC3)cc21 (stereo not given) | -1.24%
20 | O=C(c1ccc(=O)oc1)N1CCC(C(O)(c2ccccc2)c2ccccc2)CC1 | 2.64%
21 | CCSCc1nc(N)nc(NCCc2ccccc2)n1 | -0.9%
22 | CCOc1ccc(C(=O)CCC(=O)NC2=NCCS2)cc1 | 13.1% (active)
23 | O=C(CCCN1C(=O)c2ccccc2C1=O)Oc1ccc(Cl)cc1 | 8.16%
24 | CCOC(=O)c1c(-c2ccc(-c3ccccc3)cc2)csc1NC(=O)CCC(=O)O | -1.32%
25 | COc1cc(/C=C2/C(=O)ON=C2C)ccc1OCc1ccccc1F | 2.69%
